# High-throughput results from PubChem.
# Many of the other results were omitted from the sample, so hits are more common in it than they were.
# Pf Dd2 inh: blocks in vitro growth of P. falciparum Dd2 | P. falciparum Dd2 growth, SYBR Green, 72 h | Potency, µM (series often up to 28.9 µM), most hits filed as inhibitors | 120,000 tested, 4.3% active; active means well fitted inhibition curve with a large enough effect; further: nearly all actives have a fitted effect of over 65% in size
#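 Infected erythrocytes (Dd2, 0.3% parasitemia, 2.5% hematocrit final) are added to compound in RPMI-1640/Albumax II medium, grown 72 h at 37C in low oxygen, then lysed with saponin/Triton-X containing SYBR Green and read by fluorescence.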
# Hits are given with their value; 0 = inactive; [ ] = dose if it differs, or a comment.
SMILES,Pf Dd2 inh
O=C(NCC(c1ccc2c(c1)OCO2)N1CCOCC1)C(=O)Nc1cccc(Cl)c1 (configuration not stated),0
COc1cc2c(cc1Oc1ccccc1)NC(=O)C21CCN(c2ncccn2)CC1,0
O=C(O)c1ccc(CC2CCN(C(=O)C3CC3)CC2)cc1,0
COc1cccc(C2CNC(=O)c3nc(-c4ccc(C(=O)N(C)C)o4)[nH]c3C2)c1 (configuration not stated),0
Cn1ncnc1CCNC(=O)C1CCN(C(=O)C2CCC2)CC1,0
CCC(CC)c1cc([C@H]2CN3CC[C@H]2C[C@@H]3COC(=O)Nc2ccc(C(C)(C)C)cc2)nc(-c2ccncc2)n1,1.26µM
Cc1nc(-c2ccccc2)cc([C@H]2CN3CC[C@H]2C[C@@H]3CN(Cc2ccco2)Cc2ccco2)n1,1.12µM
COc1ccc(CNC(=O)c2cc3cn(C(C)C)cc3s2)cc1,0
CCN1CCC2(Cc3ccccc3CN(C(=O)Cc3ccc(O)cc3)C2)C1 (configuration not stated),0
Cc1nn2c(c1-c1ccccc1C(C)C)N(Cc1ccc3c(c1)CCO3)CCC2,7.08µM
CCN1C(=O)CCN(C(=O)c2cnc(C)cn2)CC12CCOCC2,0
CC1(C)[C@H](Cc2cc(CCO)on2)C[C@@H]1NCc1ccco1,0
CCCCNC(=O)CC(c1cccc2c1OCO2)c1c[nH]c2c(CC)cccc12 (configuration not stated),10µM
O=C(C1CC1)N1CCC(c2noc(-c3cnccn3)n2)C1 (configuration not stated),0[5.79 µM]
CC(=O)Nc1ccc(S(=O)(=O)NC[C@H]2C[C@@H]3CCN2C[C@@H]3c2cc(-c3ccco3)nc(C)n2)cc1,0
O=C(NC1CCCC1)C1c2ccccc2C(=O)N(Cc2ccccc2)C12CCCC2 (configuration not stated),0
COc1cccc(NC(=O)CC2Oc3ccccc3NC2=O)c1 (configuration not stated),0
Cc1c(Cl)cccc1NC(=O)C(C)n1c(=O)cc(-c2ccccc2)c2c(C)nn(C)c21 (configuration not stated),0
CC(=O)Nc1ccc(CN2CCC23Cc2ccccc2NC3=O)cc1 (configuration not stated),0
COC(=O)c1ccc2nc(CO[C@H]3CN(Cc4ccc(C(F)(F)F)cc4)C[C@H]3F)[nH]c2c1,0
O=C(NC1CCCCC1)N1Cc2[nH]cnc2C[C@H]1c1nc(-c2ccc(Cl)cc2)no1,0
Cc1cc(C)c2c(=O)cc(C(=O)Nc3ccc(S(=O)(=O)N(C)Cc4ccccc4)cc3)oc2c1,0
COc1cccc(NC(=O)c2sc3nc(C)c(C(=O)Nc4ccc(C)cc4C)c(-c4ccc(Br)cc4)c3c2N)c1,8.9µM
CNC(=O)[C@@H]1C[C@H](Oc2cccnc2)CN1C(=O)c1ccc(OC)nc1,0
COC(=O)CNC(=O)C1c2ccccc2C(=O)N(Cc2ccccc2)C12CCCC2 (configuration not stated),0
SMILES,Pf Dd2 inh
Cc1ccc(CNC(=O)c2c(Nc3c(C)cccc3C)sc(C(=O)c3ccccc3)c2N)cc1,0
O=C(CS(=O)(=O)c1nc(-c2ccc(Cl)cc2)cn1-c1ccccc1)Nc1ccc(F)cc1F,0
CC1(c2ccccc2)N(Cc2ccccc2F)C(=O)OC12CCN(C(=O)CN1CCOCC1)CC2 (configuration not stated),0
COC1CCC12CCN(C(=O)c1cnccn1)CC2 (configuration not stated),0
Cc1nn(C)c2nc(-c3ccccn3)nc(NCc3ccc4c(c3)OCO4)c12,8.9µM
CNC(=O)C1CCC(Cn2c(=O)c3sccc3n(CC(=O)N3CCCCC3C)c2=O)CC1 (configuration not stated),0
CCCN1CCN(CCCNC(=O)c2cc3c(s2)-c2ccccc2OC3)CC1,0
CNC(=O)[C@@H]1CN(C(=O)c2cc3ccc(OC)cc3[nH]2)C[C@H]1C1CCN(C)CC1,0
Cc1ccc(Nc2sc(C(=O)c3ccccc3)c(N)c2S(=O)(=O)c2ccccc2)c(C)c1,10µM
CCOC(=O)c1cnc2ccc(OC)cc2c1NCCc1ccccc1,4µM
CCOC(=O)N1CCc2c(sc(NCc3cccs3)c2C(=O)Nc2ccc(OC)cc2OC)C1,0
Cc1ccc(S(=O)(=O)N2CCCCCC2c2nnc(C)o2)c(C)c1 (configuration not stated),0
COc1cccc([S+](=O)([O-])N2CCCC3(CC(Cc4ccccc4)=NO3)C2)c1 (configuration not stated),0
CC(=O)N1CCC(c2nn(-c3ccc(Cl)cc3)c(=O)[nH]2)CC1,0
c1cncc(Nc2cc3c(cn2)CN(CC2CCOCC2)CCN3)c1,0
COC(=O)c1ccc(Cl)cc1NC(=O)N1CC(C)Oc2ccccc21 (configuration not stated),0
Cc1ccc2c(c1)NC(=O)C(CC(=O)Nc1cc(Cl)ccc1C)O2 (configuration not stated),0
Cc1cccc(Cn2c(=O)n(Cc3ccccc3)c(=O)c3sc4ccccc4c32)c1,8.91µM
C[S+](=O)([O-])N1CC2(Cc3ccccc31)CN([S+](=O)([O-])c1cccs1)C2,0
CCc1cc(=O)n(CC(=O)N2CCN(c3ccc(OC)cc3)CC2)c(N2CCOCC2)n1,0
COC(=O)c1c(NC(=O)COc2c(C)ccc(C)c2C)sc2c1CCC(C)C2 (configuration not stated),0
COc1ccccc1C(=O)Nc1c(C(=O)Nc2cc(Cl)ccc2C)sc2nc(C)cc(C)c12,0
O=C(Nc1ccc2c(c1)CCC2)c1cc2n(n1)CC(c1ccc(Cl)cc1)OC2 (configuration not stated),0
CC(C)(C)C(=O)N1CCC2(CC1)CC(c1ccccc1)C(=O)N(C1CC1)C2 (configuration not stated),0
CO[C@H]1[C@H](NC(=O)Cc2ccc3c(c2)OCO3)c2ccccc2C12CCNCC2,0
SMILES,Pf Dd2 inh
COCCCNC(=O)c1sc2nc(C)c(C(=O)Nc3ccc(Cl)cc3)c(-c3ccc(Br)cc3)c2c1N,0
O=C(O)CCC(=O)N1C[C@@H]2C[C@H]1C(=O)N(Cc1ccc(OC(F)(F)F)cc1)c1ccccc1O2,0
Cc1oc2ccc(O)c(CN(C)Cc3ccccc3)c2c1C(=O)Nc1cccc(Cl)c1C,3.2µM
O=C(C[C@H]1NC(=O)c2ccccc2NC1=O)Nc1ccccc1Cl,0
CCc1cc(=O)n(CC(=O)N2CCN(c3ccccc3F)CC2)c(N2CCOCC2)n1,7.9µM
O=C(O)C1=NOC2CN(C(=O)c3ccc(C(F)(F)F)cc3)CC12 (configuration not stated),0
O=C(Cc1ccc(N(Cc2ccccc2)C(=O)c2ccco2)cc1)N1CCOCC1,0
COc1ccc(CN2C(=O)[C@@H]3C[C@@H](CN3Cc3ccccc3)Oc3ccccc32)cc1,0
Cc1ccc(-c2cc(C(=O)N3CCN(S(=O)(=O)c4ccc(Br)s4)CC3)[nH]n2)cc1C,0
O=C(NCc1cccnc1Oc1ccccc1)c1ccccn1,0
CC(=O)c1cc(CN(CCc2ccccc2)CC2CCCN(C)C2)cs1 (configuration not stated),12.6µM
CC(=O)N1CCOc2cc(S(=O)(=O)Nc3cccc(C(F)(F)F)c3)c(Cl)cc21,13µM
